High-throughput results: PubChem, several laboratories
SKN-1 inh – suppressors of acrylamide-induced Pgst-4::GFP reporter in worms, primary screen, SKN-1 inhibitor project, whole organism, uHTS, GFP/RFP fluorescence ratio, strain VP596 | actives 0.49% (n = 360,000) | AID 624304, 2012 | inhibition, % at 21.8 µM | C. elegans VP596 Pgst-4::GFP/RFP ratio, 24 h;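 active means interference check ratio from 0.5 to 1.5 plus GFP to RFP signal ratio inhibition reaching or exceeding a fixed threshold, cut at about 30% in these data, passing the limit was not always enough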
SMARCA2 act – SMARCA2 (BRM) function activators, primary screen, cell-based, luminescence, high throughput. MG213 cells, MMTV-luciferase reporter, dexamethasone, overnight. activation, % at 9.1 µM. actives 1% (n = 370,000). AID 652017, 2013; in the data active means activation above about 7.8%;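 further: 0% = vehicle wells and 100% = reference activator wells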
NadD inh – inhibitors of S. aureus NadD, primary screen, biochemical, colorimetric, uHTS; purified NadD enzyme, colorimetric absorbance read-out; inhibition, % at 20 µM; actives 0.78% (n = 360,000); Nicotinate-nucleotide adenylyltransferase NadD (Staphylococcus aureus N315); in the data active means inhibition above about 26%
GRIN3A LBD mod – binders of NR3A ligand-binding domain, primary screen, biophysical, differential scanning fluorimetry, uHTS | Glutamate receptor ionotropic, NMDA 3A (GRIN3A) ligand-binding domain | actives 2.5% (n = 340,000) | Tm shift relative to glycine control, % at 25 µM | AID 1259313, 2017 | NR3A LBD differential scanning fluorimetry, Tm shift; 0% = protein alone, 100% = glycine-bound protein;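 active means melting temperature shift of at least 10% of the positive control shift, at one fixed dose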
Vif inh – HIV Vif self-association inhibitors, primary screen, imaging, HEK293T, single point | HEK293T cells, Vif self-association by quenched fluorescence, 24 h | inhibition, % at 7.49 µM | actives 0.35% (n = 340,000); in the data active means inhibition above about 50%, passing the limit was not always enough
esBAF inh – Bmi1 luciferase reporter increase in mESCs, primary screen, esBAF inhibitor project, mouse ES cells, Bmi1 luciferase knock-in, single point; actives 2% (n = 350,000); AID 602393, 2012; reporter increase, % at 12.5 µM; 24 h; 100% = twice the neutral-well signal; in the data active means activation above about 40%;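 further: 0% = median of the plate's neutral control wells and 100% = double that signal; a rise in the Bmi1 reporter signal indicates esBAF inhibition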
* = called active by the depositor. Shown are actives, neighbours in structure and some others; about 5.2% of the full set was active somewhere.

Results for O=C(CCN1C(=O)/C(=C/c2cccs2)SC1=S)Nc1ccc(O)cc1 ?
SKN-1 inh: 20; SMARCA2 act: -1; NadD inh: 2; GRIN3A LBD mod: 22*; Vif inh: 2; esBAF inh: 6

Results for CN1C(=O)c2cc(NC(=O)Cc3ccccc3)ccc2OC[C@H]2O[C@@H](CC(=O)NCc3ccc(Cl)cc3)CC[C@H]21 ?
esBAF inh: 4

How did O=C(Nc1ccc(F)c(Cl)c1)c1csc([C@H]2C[C@H](O)[C@@H](CO)O2)n1 do in these assays?
SKN-1 inh: 0; SMARCA2 act: 0; NadD inh: 0; Vif inh: 54*; esBAF inh: 88*

How did CO[C@H]1CN(C)C(=O)c2ccc(NC(=O)C3CC3)cc2OC[C@@H](C)N(C)C[C@@H]1C do in these assays?
esBAF inh: 0

What do the screens show for `CCOc1c2ccoc2nc2c(OC)c(OC)ccc12`?
SKN-1 inh: 10; SMARCA2 act: 5; NadD inh: -4; GRIN3A LBD mod: -3; Vif inh: 3; esBAF inh: 21

How did COc1ccc(-c2nnc(SC(C)C(=O)Nc3ccc4c(c3)OCCO4)o2)cc1 (stereo not given) do in these assays?
SKN-1 inh: 7; SMARCA2 act: 6; NadD inh: 7; GRIN3A LBD mod: -28; Vif inh: 3; esBAF inh: 46*

How did COc1ccc(-c2noc(C3CCCN(C(=O)c4ccc(C)cc4)C3)n2)cc1 (stereo not given) do in these assays?
SKN-1 inh: 7; SMARCA2 act: 4; NadD inh: -8; GRIN3A LBD mod: -1; Vif inh: 0

How did Cc1ccc(-c2nc(NCc3cccnc3)c3ccccc3n2)cc1 do in these assays?
SKN-1 inh: 22; SMARCA2 act: -1; NadD inh: 0; GRIN3A LBD mod: -8; Vif inh: -4; esBAF inh: 21

What do the screens show for `O=C(Oc1cncc(Cl)c1)c1sccc1Cl`?
SKN-1 inh: 7; SMARCA2 act: -4; NadD inh: -1; GRIN3A LBD mod: -2; Vif inh: 5

How did Cc1cccc2nc(C(=O)Nc3cc(Cl)ccc3-n3cncn3)cn12 do in these assays?
SKN-1 inh: 9; SMARCA2 act: 0; NadD inh: -1; GRIN3A LBD mod: -3; Vif inh: 75*; esBAF inh: 24

What do the screens show for `Cc1nc(-c2ccccn2)sc1C(=O)Nc1ccc(F)cc1F`?
SKN-1 inh: 3; SMARCA2 act: -1; NadD inh: 3; GRIN3A LBD mod: 0; Vif inh: 7; esBAF inh: 58*

What do the screens show for `COc1ccc(CCNC(=O)c2ccccc2NS(=O)(=O)c2cc(C(=O)O)ccc2OC)cc1`?
SKN-1 inh: 11; SMARCA2 act: -2; NadD inh: -10; GRIN3A LBD mod: 2; Vif inh: 6; esBAF inh: -3

What do the screens show for `O=C(N/N=C/C(Cl)=C/c1ccccc1)c1ccco1`?
SKN-1 inh: 0; SMARCA2 act: 4; NadD inh: -3; GRIN3A LBD mod: 9; Vif inh: 9; esBAF inh: 70*

How did COc1ccccc1-c1ccc([C@H]2[C@@H](CO)N3CCCCN(C(=O)NC4CCCC4)C[C@@H]23)cc1 do in these assays?
esBAF inh: 0

Results for C/C=C/c1ccc2c(c1)O[C@H](CN(C)C)[C@H](C)CN([C@@H](C)CO)S2(=O)=O ?
esBAF inh: 1

What do the screens show for `O=Cc1cn(-c2ccccc2)nc1-c1cccc([N+](=O)[O-])c1`?
SKN-1 inh: 13; SMARCA2 act: 1; NadD inh: 1; Vif inh: -4; esBAF inh: 59*

How did COc1ccc(NC(=O)N(C)C[C@@H]2Oc3ccc(N(C)C)cc3CC(=O)N([C@@H](C)CO)C[C@H]2C)cc1 do in these assays?
esBAF inh: -1

What do the screens show for `N/C(=N\N=C/c1ccc(Br)cc1)N/N=C\c1ccc(Br)cc1`?
SKN-1 inh: 26; SMARCA2 act: 0; NadD inh: 15; GRIN3A LBD mod: 28*; Vif inh: 0

What do the screens show for `CCOC(=O)c1sc(Nc2nc3cc4c(cc3s2)OCO4)cc1C`?
SKN-1 inh: -2; SMARCA2 act: -2; NadD inh: -1; GRIN3A LBD mod: 29*; Vif inh: 3

How did Cc1ccccc1-c1nc(CS(=O)CC(=O)NCc2ccc3c(c2)OCO3)c(C)o1 (stereo not given) do in these assays?
SKN-1 inh: 36*; SMARCA2 act: -3; NadD inh: 1; GRIN3A LBD mod: 3; Vif inh: -25; esBAF inh: 1

Results for CCOc1ccc(-c2cnc3ccccc3n2)cc1 ?
SKN-1 inh: 35*; SMARCA2 act: 0; NadD inh: -13; GRIN3A LBD mod: 0; Vif inh: 8

How did O=C(Oc1ccc(/C=N/NC(=O)c2ccccc2O)cc1)c1ccccc1 do in these assays?
SKN-1 inh: 13; SMARCA2 act: 2; NadD inh: 22; GRIN3A LBD mod: 13*; Vif inh: 6; esBAF inh: 30

What do the screens show for `COCC(C)n1c(C)cc(C(=O)COC(=O)CN=C2NS(=O)(=O)c3ccccc32)c1C` (stereo not given)?
SKN-1 inh: -5; SMARCA2 act: 0; NadD inh: -5; GRIN3A LBD mod: 10*; Vif inh: -11; esBAF inh: 0

How did CSc1ccccc1NC(=O)NCCCl do in these assays?
SKN-1 inh: 14; SMARCA2 act: 1; NadD inh: -1; GRIN3A LBD mod: 242*; Vif inh: 11; esBAF inh: 7

What do the screens show for `O=C(C[C@H]1CC[C@@H](NC(=O)Nc2cc(F)ccc2F)[C@H](CO)O1)Nc1ccc(-c2ccccc2)cc1`?
esBAF inh: 15

What do the screens show for `CC1(C)CC(=O)c2sc(NC(=O)c3ccco3)nc2C1`?
SKN-1 inh: 10; SMARCA2 act: -1; NadD inh: -3; GRIN3A LBD mod: -1; Vif inh: 15; esBAF inh: 24

How did Cc1noc(C)c1NC(=O)N(C)C[C@@H]1Oc2ncc(C3=CCCCC3)cc2C(=O)N([C@@H](C)CO)C[C@@H]1C do in these assays?
esBAF inh: -3
